Data on 18 compounds can be found in PubChem BioAssay (Tox21).

Experiment [1] is described as follows: qHTS assay to identify small molecule antagonists of the thyroid receptor (TR) signaling pathway - cell viability counter screen (AID 743064). Also: nearly all actives have a fitted effect of over 50% in size. Also: potency is read from the fitted curve at half-maximal effect. A digest of the protocol:
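GH3.TRE-Luc rat pituitary cells carrying a TRE-luciferase reporter were treated with compound plus 1 nM T3 (final) for 23.5 h at 37 °C. Viability was then read in the same wells by CellTiter-Fluor fluorescence after a further 30 min.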

A short description of experiment [2]: qHTS assay to identify small molecule antagonists of the thyroid receptor (TR) signaling pathway (AID 743065). Also: nearly all actives have a fitted effect of over 55% in size. Also: potency is read from the fitted curve at half-maximal effect. A digest of the protocol:
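Antagonism measured as loss of luciferase signal in GH3 cells stably carrying a TRE-luciferase reporter, co-treated with compound and T3 (1 nM final) for 23.5 h at 37 C. Viability was read in the same well by CellTiter-Fluor.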
For orientation: qHTS replaces the single test concentration by a dilution series.

The test system of experiment [3] is thyroid hormone receptor (rat, GH3 cells). Nature of the experiment: qHTS assay to identify small molecule agonists of the thyroid receptor (TR) signaling pathway (AID 743066; calls by dose curve).
The target in experiment [4] is Estrogen receptor (Homo sapiens) (UniProt P03372). Nature of the experiment: qHTS assay to identify small molecule antagonists of the estrogen receptor alpha (ER-alpha) signaling pathway (AID 743069; active = well fitted curve in the direction sought with a large enough effect in the signal ratio in the repeat runs, not every such curve was filed as active; inconclusive = weak or mixed curves, or effect the other way; inactive = no such curve, though single readings can be large or run the other way; the % refers to the signal ratio). In a few lines:
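Antagonist mode: compounds in DMSO were co-added with 17beta-estradiol to ER-alpha-bla HEK293 cells (2% charcoal-stripped serum) and left 18 h at 37C. Reporter inhibition was measured as FRET fluorescence after 2 h LiveBLAzer substrate at room temperature.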

A short description of experiment [5]: qHTS assay to identify small molecule antagonists of the estrogen receptor alpha (ER-alpha) signaling pathway - cell viability counter screen (AID 743074; calls by dose curve;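 also: HEK293 cells carrying ER-alpha-UAS-bla reporter stimulated with 17beta-estradiol; nearly all actives have a fitted effect of over 45% in size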).
The target in experiment [6] is Estrogen receptor (Homo sapiens) (UniProt P03372). Nature of the experiment: qHTS assay to identify small molecule agonists of the estrogen receptor alpha (ER-alpha) signaling pathway using the BG1 cell line (AID 743079). Also: nearly all actives have a fitted effect of over 20% in size. Also: potency is read from the fitted curve at half-maximal effect. Conditions: BG1Luc4E2 cells, ERE-luciferase agonist, 22 h; activation: at 70.3 µM (top of the series).
Experiment [7] in a line: qHTS assay to identify small molecule antagonists of the estrogen receptor alpha (ER-alpha) signaling pathway using the BG1 cell line - cell viability counter screen (AID 743081).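 Also: compound given together with 17beta-estradiol as the ER stimulus; nearly all actives have a fitted effect of over 45% in size.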
For another experiment, the target named is Aromatase (Homo sapiens) (UniProt P11511). The experiment can be described thus: qHTS assay to identify aromatase inhibitors (AID 743083). Also: nearly all actives have a fitted effect of over 55% in size.
Experiment [8] has as its target Estrogen receptor (Homo sapiens) (UniProt P03372). Nature of the experiment: qHTS assay to identify small molecule agonists of the estrogen receptor alpha (ER-alpha) signaling pathway (AID 743075; calls by dose curve;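 also: HEK293 GripTite cells with ER-alpha and UAS-driven beta-lactamase reporter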; also: potency is read from the fitted curve at half-maximal effect).
Experiment [9] is described as follows: qHTS assay to identify small molecule antagonists of the estrogen receptor alpha (ER-alpha) signaling pathway using the BG1 cell line (AID 743080; calls by dose curve;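 also: BG1 cells stimulated with 17beta-estradiol alongside compound; nearly all actives have a fitted effect of over 25% in size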). A digest of the protocol:
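Luciferase inhibition measured with ONE-Glo after 30 min at RT in BG1Luc4E2 cells given test compounds and 17beta-estradiol for 21.5 h at 37 C; CellTiter-Fluor viability read in the same wells beforehand.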

The structures appear in SMILES notation. Activity calls are given as the source filed them. Unless noted, calls follow the shape of the dose curve; as a rule, active = well fitted curve in the direction sought with a large enough effect in the repeat runs; inconclusive = weak or mixed curves; inactive = no such curve, though single readings can be large; an effect the other way counts as inactive or inconclusive.

Sequence of Estrogen receptor (Homo sapiens) (P03372 whole entry, looked up): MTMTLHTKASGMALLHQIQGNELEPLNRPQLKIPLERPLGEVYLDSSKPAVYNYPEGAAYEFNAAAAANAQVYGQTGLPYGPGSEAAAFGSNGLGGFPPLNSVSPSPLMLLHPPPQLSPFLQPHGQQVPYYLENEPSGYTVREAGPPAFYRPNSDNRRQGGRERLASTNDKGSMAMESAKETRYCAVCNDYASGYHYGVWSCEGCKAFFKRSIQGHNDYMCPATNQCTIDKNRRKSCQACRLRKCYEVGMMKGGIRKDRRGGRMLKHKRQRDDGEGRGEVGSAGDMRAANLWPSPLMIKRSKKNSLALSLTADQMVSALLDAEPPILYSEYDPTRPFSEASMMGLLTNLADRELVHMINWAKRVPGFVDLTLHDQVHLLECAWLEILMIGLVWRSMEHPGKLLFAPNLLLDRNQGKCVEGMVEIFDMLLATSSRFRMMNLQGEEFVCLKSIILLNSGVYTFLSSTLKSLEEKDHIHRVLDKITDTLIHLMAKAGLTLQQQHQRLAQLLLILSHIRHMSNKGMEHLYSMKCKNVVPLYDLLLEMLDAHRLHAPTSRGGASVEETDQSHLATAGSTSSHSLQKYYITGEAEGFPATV
Sequence of Aromatase (Homo sapiens) (P11511 whole entry, looked up): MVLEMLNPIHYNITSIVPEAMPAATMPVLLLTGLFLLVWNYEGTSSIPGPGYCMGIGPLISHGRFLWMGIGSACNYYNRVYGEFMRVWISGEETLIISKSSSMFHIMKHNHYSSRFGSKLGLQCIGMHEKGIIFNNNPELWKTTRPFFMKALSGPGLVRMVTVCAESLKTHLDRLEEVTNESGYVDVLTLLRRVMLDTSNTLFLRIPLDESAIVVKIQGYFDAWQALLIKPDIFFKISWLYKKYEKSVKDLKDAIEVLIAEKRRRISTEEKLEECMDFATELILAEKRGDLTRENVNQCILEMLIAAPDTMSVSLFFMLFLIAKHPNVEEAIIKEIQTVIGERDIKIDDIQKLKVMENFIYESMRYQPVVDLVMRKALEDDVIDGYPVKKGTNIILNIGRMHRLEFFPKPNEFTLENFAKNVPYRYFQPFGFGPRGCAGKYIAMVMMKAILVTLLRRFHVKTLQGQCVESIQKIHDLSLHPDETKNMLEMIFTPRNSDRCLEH

For `O=P(O)(O)OC[C@H]1O[C@](O)(COP(=O)(O)O)[C@@H](O)[C@@H]1O`, the Potency result in experiment [1], in experiment [2], in [3], in experiment [4], in [5] and in experiment [7] was “inactive” in each case. Further, the Potency entry with Aromatase (Homo sapiens) is “inactive”. Also, the Potency in experiment [6] is 10.6 µM (active).

Regarding `NCCCNCCCCNC(=O)C(O)NC(=O)CCCCCCN=C(N)N` (configuration not stated), the Potency entry in [1], in experiment [2], in experiment [3], in experiment [4], in [5] and in experiment [8] was “inactive” throughout. Also, the Potency result (in experiment [6]; with Aromatase (Homo sapiens)) was “inactive” throughout.

Regarding `COc1ccc2cc([C@H](C)CO)ccc2c1`, the Potency result in [1], in experiment [2], in [3], in experiment [4], in [5] and in [8] was “inactive” in each case. Also, the Potency entry (in experiment [7]; with Aromatase (Homo sapiens)) was “inactive” each time. Further, the Potency in experiment [6] was 33.5 µM (active).

For the compound `CC(C)(C)CC(C)(C)c1cc(Cc2cc(C(C)(C)CC(C)(C)C)cc(-n3nc4ccccc4n3)c2O)c(O)c(-n2nc3ccccc3n2)c1`, the Potency result in [1], in [2], in [3], in experiment [4], in experiment [5] and in experiment [8] was “inactive” each time. The Potency entry (in experiment [9]; in [7]; with Aromatase (Homo sapiens)) was “inactive” in each case.

For `CC(=O)OCC(=O)[C@@]12OC3(CCCC3)O[C@@H]1C[C@H]1[C@@H]3CCC4=CC(=O)C=C[C@]4(C)[C@@]3(F)[C@@H](O)C[C@@]12C`, the Potency result in experiment [1], in experiment [2], in experiment [3], in experiment [4], in [5] and in experiment [8] was “inactive” throughout. The Potency result with Aromatase (Homo sapiens) is “inactive”.

Take `CCC(Cc1c(I)cc(I)c(O)c1I)C(=O)O` (configuration not stated): the Potency result in [1], in experiment [2], in experiment [3], in experiment [4], in experiment [5] and in [9] was “inactive” in each case. In addition, the Potency result (in experiment [7]; with Aromatase (Homo sapiens)) was “inactive” in each case.

Consider `CC(C)CN(C[C@@H](O)[C@H](Cc1ccccc1)NC(=O)O[C@H]1CO[C@H]2OCC[C@H]21)S(=O)(=O)c1ccc(N)cc1`, for which the Potency result in experiment [1], in experiment [2], in [3], in experiment [4], in experiment [5] and in experiment [8] was “inactive” in each case. Also, the Potency result (in [6]; in [7]; in the experiment with Aromatase (Homo sapiens)) was “inactive” throughout.

Take `CC1(C)C(\C=C/C=C\C=C/C=C2/N(CCCCS(=O)(=O)O)c3ccc4ccccc4c3C2(C)C)=[N+](CCCCS(=O)(=O)[O-])c2ccc3ccccc3c21`: the Potency in experiment [1] is 15 µM (active); in [2] it was 0.841 µM (active). In addition, the Potency entry (in experiment [3]; in experiment [4]; in experiment [5]; in experiment [8]; in experiment [6]; with Aromatase (Homo sapiens)) was “inactive” each time.

Consider `S=C=Nc1ccc(N=C=S)cc1`, for which the Potency result in [1], in [2], in [3], in experiment [4], in [5] and in experiment [7] was “inactive” in each case. Moreover, the Potency entry with Aromatase (Homo sapiens) was “inactive”. The results for the Potency in experiment [8] and in experiment [6] were 15.1 µM [inconclusive] (active) and 1.06 µM (active), respectively.

`CC1(C)S[C@@H]2[C@H](NC(=O)C(C(=O)Oc3ccc4c(c3)CCC4)c3ccccc3)C(=O)N2[C@H]1C(=O)O` (some centres not stated): the Potency entry in experiment [1], in [2], in experiment [3], in [4], in experiment [5] and in experiment [8] was “inactive” in each case. Besides, the Potency result (in experiment [9]; in experiment [7]; with Aromatase (Homo sapiens)) was “inactive” in each case.

`CC1=C(/C=C/C(C)=C/C=C/C(C)=C/C=C/C=C(C)/C=C/C=C(C)/C=C/C2=C(C)C(=O)CCC2(C)C)C(C)(C)CCC1=O`: the Potency entry (in experiment [1]; in experiment [2]; in experiment [3]; in experiment [4]; in [5]; in the experiment with Aromatase (Homo sapiens)) was “inactive” throughout. Also, the Potency was 26.8 µM [inconclusive] (active) in [8] and 5.31 µM (active) in [6].

Take `CN(C)CC/C=C1/c2ccccc2CSc2ccccc21`: the Potency in experiment [1] was 4.52 µM (active); in experiment [2] it was 9.02 µM (active). Moreover, the Potency result in experiment [3], in experiment [4], in experiment [5], in [8], in [6] and in [7] was “inactive” throughout. Also, the Potency entry with Aromatase (Homo sapiens) was “inactive”.

For the compound `CCCC(=O)O[C@]1(C(=O)COC(C)=O)CC[C@H]2[C@@H]3C[C@H](F)C4=CC(=O)C=C[C@]4(C)[C@@]3(F)[C@@H](O)C[C@@]21C`, the Potency entry in [1], in experiment [2], in experiment [3], in experiment [4], in experiment [5] and in experiment [8] was “inactive” in each case. In addition, the Potency entry (in experiment [6]; in experiment [7]; with Aromatase (Homo sapiens)) was “inactive” each time.

`NCCCC[C@H](NC(=O)[C@@H]1CCCN1C(=O)[C@@H]1CSSC[C@H](N)C(=O)N[C@@H](Cc2ccccc2)C(=O)N[C@@H](Cc2ccccc2)C(=O)N[C@@H](CCC(N)=O)C(=O)N[C@@H](CC(N)=O)C(=O)N1)C(=O)NCC(N)=O`: the Potency entry in experiment [1], in experiment [2], in experiment [3], in experiment [4], in experiment [5] and in experiment [8] was “inactive” each time. For the same compound, the Potency entry (in experiment [6]; with Aromatase (Homo sapiens)) was “inactive” each time.

As to `CC(C)(CO)[C@@H](O)C(=O)NCCCC(=O)O`, the Potency result in experiment [1], in [2], in experiment [3], in [4], in [5] and in [8] was “inactive” throughout. Also, the Potency result (in experiment [9]; in experiment [7]; with Aromatase (Homo sapiens)) was “inactive” throughout.

On to `CN=C(NC)NCc1ccccc1`, for which the Potency entry in experiment [1], in [2], in [3], in experiment [4], in experiment [5] and in [8] was “inactive” in each case. Besides, the Potency result (in experiment [7]; with Aromatase (Homo sapiens)) was “inactive” throughout.

For `COc1ccc(/C=C/C(=O)OCCC(C)C)cc1`, the Potency entry in experiment [1], in experiment [2], in experiment [3], in experiment [4], in experiment [5] and in experiment [8] was “inactive” throughout. The Potency entry (in [7]; in the experiment with Aromatase (Homo sapiens)) was “inactive” each time.

As to `CC(O)[C@@H]1NC(=O)[C@H](Cc2ccccc2)NC(=O)[C@H](C(C)O)NC(=O)[C@H](CCCCN)NC(=O)[C@H](Cc2c[nH]c3ccccc23)NC(=O)[C@H](Cc2ccccc2)NC(=O)[C@H](Cc2ccccc2)NC(=O)[C@H](CC(N)=O)NC(=O)[C@H](CCCCN)NC(=O)[C@@H](NC(=O)CNC(=O)[C@H](C)N)CSSC[C@@H](C(=O)O)NC(=O)[C@H](CO)NC1=O` (some centres not stated), the Potency entry in [1], in [2], in experiment [3], in [5], in experiment [8] and in experiment [6] was “inactive” in each case. In addition, the Potency result (in [9]; in experiment [7]; with Aromatase (Homo sapiens)) was “inactive” throughout.
